Experimental data published in PMC7862700, “An all-to-all approach to the identification of sequence-specific readers for epigenetic DNA modifications on cytosine”.

How the values were obtained:
Assay in all cases: DAPPL (digital affinity profiling via proximity ligation, sequencing); 10 mM Tris-HCl pH 7.5, 50 mM NaCl, 1 mM DTT, 4% glycerol, room temperature, 30 min; GST-TFs on glutathione beads, 16-mer random dsDNA library, 0.1% formaldehyde crosslink after washing; high values mean tight binding
HSF1 = HSF1 (Homo sapiens, UniProt Q00613 1-529); details: protein: recombinant; tags: N-terminal GST; chain copies: 3; dsDNA, one strand shown
Summary of the method: (§1)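 Binding signal is each hexamer's read frequency for a factor divided by its frequency in the tag-only sample. The factors were GST-fused human transcription factors from yeast, captured on glutathione beads, DNA-barcoded and pooled with that sample. Pools were incubated with 200 nmole of a random double-stranded 16-mer DNA library in Tris/NaCl/DTT/glycerol buffer at room temperature for 30 min, then washed, crosslinked with 0.1% formaldehyde, proximity-ligated with BsaI/T4 ligase (1 h, 37 °C), PCR-amplified and sequenced on an Illumina NextSeq500.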

CRX = CRX (Homo sapiens, UniProt O43186 1-299); details: protein: recombinant; tags: N-terminal GST; dsDNA, one strand shown
Summary of the method: as §1

ETV2 = target: T1, ETV2 (Homo sapiens, UniProt O00321 1-342); details: protein: recombinant; tags: N-terminal GST; dsDNA, one strand shown
T1 sequence: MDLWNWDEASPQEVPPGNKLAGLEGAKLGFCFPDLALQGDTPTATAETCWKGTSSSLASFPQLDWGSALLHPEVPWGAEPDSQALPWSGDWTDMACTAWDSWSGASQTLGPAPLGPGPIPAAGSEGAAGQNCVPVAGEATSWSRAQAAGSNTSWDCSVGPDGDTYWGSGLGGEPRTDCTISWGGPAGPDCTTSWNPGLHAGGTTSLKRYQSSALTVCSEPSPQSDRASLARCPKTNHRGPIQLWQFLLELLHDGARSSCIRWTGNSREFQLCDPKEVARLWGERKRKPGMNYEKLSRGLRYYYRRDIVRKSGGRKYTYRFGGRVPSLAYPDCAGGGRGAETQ
Summary of the method: as §1

ELF3 = target: T2, ELF3 (Homo sapiens, UniProt P78545 1-371); details: protein: recombinant; tags: N-terminal GST; dsDNA, one strand shown
T2 sequence: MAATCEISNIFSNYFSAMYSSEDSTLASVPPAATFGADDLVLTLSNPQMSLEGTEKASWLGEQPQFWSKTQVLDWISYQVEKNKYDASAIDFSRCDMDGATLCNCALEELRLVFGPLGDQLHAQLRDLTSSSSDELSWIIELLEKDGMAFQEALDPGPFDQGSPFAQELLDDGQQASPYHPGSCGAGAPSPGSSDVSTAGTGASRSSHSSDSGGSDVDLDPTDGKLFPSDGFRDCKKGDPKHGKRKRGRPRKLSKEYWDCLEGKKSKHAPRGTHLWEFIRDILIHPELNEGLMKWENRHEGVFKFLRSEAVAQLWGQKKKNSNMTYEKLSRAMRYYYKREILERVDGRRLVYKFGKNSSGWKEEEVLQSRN
Summary of the method: as §1

ETV7 = target: T3, ETV7 (Homo sapiens, UniProt Q9Y603 1-341); details: protein: recombinant; tags: N-terminal GST; dsDNA, one strand shown
T3 sequence: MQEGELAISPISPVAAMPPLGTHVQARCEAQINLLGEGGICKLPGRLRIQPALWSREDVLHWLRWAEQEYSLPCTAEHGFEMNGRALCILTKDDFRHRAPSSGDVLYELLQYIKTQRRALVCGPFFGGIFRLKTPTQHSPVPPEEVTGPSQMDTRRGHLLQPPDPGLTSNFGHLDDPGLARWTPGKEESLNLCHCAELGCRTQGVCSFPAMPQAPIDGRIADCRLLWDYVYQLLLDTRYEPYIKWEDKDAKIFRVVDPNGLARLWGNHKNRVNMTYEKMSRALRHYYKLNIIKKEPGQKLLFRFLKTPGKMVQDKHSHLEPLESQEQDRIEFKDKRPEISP
Summary of the method: as §1

Sequence of HSF1 (Q00613 whole entry, the tested form may be a part): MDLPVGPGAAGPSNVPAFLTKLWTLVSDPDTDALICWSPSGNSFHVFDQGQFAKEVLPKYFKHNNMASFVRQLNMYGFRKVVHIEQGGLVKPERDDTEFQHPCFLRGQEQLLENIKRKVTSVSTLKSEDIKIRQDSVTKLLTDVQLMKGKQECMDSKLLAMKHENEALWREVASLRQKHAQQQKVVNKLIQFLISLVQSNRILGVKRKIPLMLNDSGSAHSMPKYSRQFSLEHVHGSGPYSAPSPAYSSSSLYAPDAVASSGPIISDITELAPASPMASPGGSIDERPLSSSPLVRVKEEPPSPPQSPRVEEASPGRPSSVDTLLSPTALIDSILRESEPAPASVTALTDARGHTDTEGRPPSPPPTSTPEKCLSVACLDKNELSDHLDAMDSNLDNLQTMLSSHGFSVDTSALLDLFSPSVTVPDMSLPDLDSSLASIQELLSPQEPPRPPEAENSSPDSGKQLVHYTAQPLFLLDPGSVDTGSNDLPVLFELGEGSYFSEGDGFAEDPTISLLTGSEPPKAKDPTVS
Sequence of CRX (O43186 whole entry): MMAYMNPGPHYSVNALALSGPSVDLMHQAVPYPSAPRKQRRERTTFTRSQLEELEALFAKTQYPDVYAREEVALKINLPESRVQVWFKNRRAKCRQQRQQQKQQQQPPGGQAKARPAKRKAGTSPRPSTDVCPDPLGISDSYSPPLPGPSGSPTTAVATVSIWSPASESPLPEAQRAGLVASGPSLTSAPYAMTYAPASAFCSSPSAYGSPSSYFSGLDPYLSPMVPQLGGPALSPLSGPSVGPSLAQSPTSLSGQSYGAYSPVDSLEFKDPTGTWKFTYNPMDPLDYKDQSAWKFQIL

For TTAGTC, the binding signal (HSF1) was 1.17 fold enrichment (6-mer frequency, TF over GST control) and the binding signal (CRX) was 1.57 fold enrichment (6-mer frequency, TF over GST control).

For ACGCGA, the binding signal (HSF1) was 1.04 fold enrichment (6-mer frequency, TF over GST control) and the binding signal (ETV2) was 1.02 fold enrichment (6-mer frequency, TF over GST control).

For AGCATA, the binding signal (HSF1) was 1.04 fold enrichment (6-mer frequency, TF over GST control), the binding signal (ELF3) was 1.01 fold enrichment (6-mer frequency, TF over GST control) and the binding signal (ETV7) was 1.01 fold enrichment (6-mer frequency, TF over GST control).
